# Compounds without any hit were thinned out: in the full panel of roughly 79,000, 15% have a hit. Unmarked numbers belong to inactive results. Calls of active or inactive are those of the source. No stated cut-off is given here; in the data, active means growth inhibition above about 70%; inactive means the rest.
# Key:
# [1] = NCI Yeast Anticancer Drug Screen. Data for the rad52 strain (AID 147);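 further: 0% = growth of vehicle-treated control cultures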; settings: S. cerevisiae rad52 mutant growth inhibition, stronger effect = higher value
# Method in brief: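 Genetically altered yeast (DNA damage repair defect) treated with compound; inhibition calculated relative to vehicle.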
# [2] = NCI Yeast Anticancer Drug Screen. Data for the wt1 strain (AID 149);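 further: 0% = growth of vehicle-treated wt1 cultures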; settings: S. cerevisiae wt1 strain (SPY 50644) growth inhibition, stronger effect = higher value
# Method in brief: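 The wt1 strain was treated with compounds, and growth was compared with vehicle-treated cultures to give inhibition.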
# [3] = NCI Yeast Anticancer Drug Screen. Data for the rad50EPP+ strain (AID 151);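 further: 0% = growth of vehicle-treated control cultures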; settings: S. cerevisiae rad50 mutant strain, stronger effect = higher value
# Method in brief: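 Strain rad50EPP+; compound exposure; % growth inhibition vs vehicle.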
# [4] = NCI Yeast Anticancer Drug Screen. Data for the mgt1 strain (AID 153); settings: S. cerevisiae mgt1 mutant growth inhibition, stronger effect = higher value
# Method in brief: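 Read-out: yeast growth inhibition vs vehicle control. Strain mgt1, drawn from a panel altered in DNA damage repair or cell cycle control.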
# [5] = NCI Yeast Anticancer Drug Screen. Data for the rad50 strain (AID 155);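 further: 0% = growth of vehicle-only cultures of the same strain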; settings: S. cerevisiae rad50 strain growth inhibition, stronger effect = higher value
# Method in brief: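 Cells are treated with compound, grown, and their growth is then scored against vehicle-only cultures of the same repair-deficient yeast strain.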
# [6] = NCI Yeast Anticancer Drug Screen. Data for the mec2-1 strain (AID 157); settings: S. cerevisiae mec2-1 strain, stronger effect = higher value
# Method in brief: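 Cells of the genetically defined mec2-1 yeast strain are incubated with test compound. Inhibition of growth is calculated against vehicle-treated controls.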
# [7] = NCI Yeast Anticancer Drug Screen. Data for the rad14 strain (AID 159);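 further: 0% = growth of vehicle-treated control cultures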; settings: S. cerevisiae rad14 strain growth inhibition, stronger effect = higher value
# Method in brief: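 Readout: yeast growth inhibition, referenced to vehicle-only cultures. Strain bears a defined alteration in DNA damage repair.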
# [8] = NCI Yeast Anticancer Drug Screen. Data for the sgs1 mgt1 strain (AID 161);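 further: 0% = growth of cultures given vehicle only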; settings: S. cerevisiae sgs1 mgt1 strain, stronger effect = higher value
# Method in brief: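 Inhibition of yeast growth, normalised to vehicle-treated controls, is reported for a strain bearing genetic alterations in DNA damage repair.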
# [9] = NCI Yeast Anticancer Drug Screen. Data for the CLN2oe strain (AID 163);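 further: 0% = growth of vehicle-only control cultures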; settings: S. cerevisiae CLN2oe strain, stronger effect = higher value
# Method in brief: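 Strain altered in cell-cycle control, incubated with compound; growth compared to solvent-treated controls.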
# [10] = NCI Yeast Anticancer Drug Screen. Data for the cln2 rad14 strain (AID 165);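 further: 0% = growth equal to vehicle treated cultures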; settings: S. cerevisiae cln2 rad14 strain, stronger effect = higher value
# Method in brief: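 The screen exposed genetically defined yeast (cln2 rad14) to test compounds and scored growth inhibition relative to vehicle-treated controls.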
# [11] = NCI Yeast Anticancer Drug Screen. Data for the bub3 strain (AID 167); settings: S. cerevisiae bub3 mutant strain, stronger effect = higher value
# Method in brief: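 Part of a panel of yeast mutants defective in DNA damage repair or cell cycle regulation. Each strain is grown with compound, and inhibition is calculated relative to solvent-treated cultures.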
# [12] = NCI Yeast Anticancer Drug Screen. Data for the wt2 strain (AID 169);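 further: 0% = growth of vehicle-treated yeast cultures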; settings: S. cerevisiae wt2 strain growth inhibition, stronger effect = higher value
# Method in brief: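 Steps: yeast strain treated with compound; growth recorded; inhibition calculated relative to cultures given vehicle alone.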
# [13] = NCI Yeast Anticancer Drug Screen. Data for the mlh1 strain (AID 171);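 further: 0% = growth of vehicle-treated control cultures of the same strain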; settings: S. cerevisiae mlh1 strain growth inhibition, stronger effect = higher value
# Method in brief: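 Yeast screen: mutant strain plus compound, growth scored against vehicle control wells.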
# [14] = NCI Yeast Anticancer Drug Screen. Data for the sgs1 strain (AID 173);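 further: 0% = growth of vehicle-only control cultures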; settings: S. cerevisiae sgs1 mutant, stronger effect = higher value
# Method in brief: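 Inhibition of yeast growth served as the measure. The mutant strain was treated with each compound, and growth was normalised to cultures receiving vehicle alone.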
# [15] = NCI Yeast Anticancer Drug Screen. Data for the mlh1 rad18 strain (AID 175); settings: S. cerevisiae mlh1 rad18 strain growth inhibition, stronger effect = higher value
# Method in brief: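 Compound-treated yeast growth, normalised to vehicle controls. Strain bears defined DNA repair mutations.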
# [16] = NCI Yeast Anticancer Drug Screen. Data for the rad18 strain (AID 177); settings: S. cerevisiae rad18 mutant growth inhibition, stronger effect = higher value
# Method in brief: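 Inhibition values reflect reduced yeast growth compared with vehicle-treated controls, using a strain engineered with a DNA damage repair defect.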
# [17] = at 5.0 µM (retest, dose inferred, filed as 0.5)
# [18] = at 50.0 µM (retest, dose inferred, filed as 5.0)
smiles,measurement,setting,value
BrCc1cccc2ccc3cccc(CBr)c3c12,growth inhibition,[1]; at 1.2 µM,-3%
same,growth inhibition,[1]; at 3.7 µM,-4%
same,growth inhibition,[1]; at 11.0 µM,-1%
same,growth inhibition,[1]; at 33.0 µM,2%
same,growth inhibition,[1]; at 100.0 µM,10%
same,growth inhibition,[2]; at 1.2 µM,-3%
same,growth inhibition,[2]; at 3.7 µM,-3%
same,growth inhibition,[2]; at 11.0 µM,-4%
same,growth inhibition,[2]; at 33.0 µM,-8%
same,growth inhibition,[2]; at 100.0 µM,-7%
same,growth inhibition,[3]; at 1.2 µM,-4%
same,growth inhibition,[3]; at 3.7 µM,0%
same,growth inhibition,[3]; at 11.0 µM,12%
same,growth inhibition,[3]; at 33.0 µM,18%
same,growth inhibition,[3]; at 100.0 µM,24%
same,growth inhibition,[4]; at 1.2 µM,2%
same,growth inhibition,[4]; at 3.7 µM,0%
same,growth inhibition,[4]; at 11.0 µM,1%
same,growth inhibition,[4]; at 33.0 µM,-2%
same,growth inhibition,[4]; at 100.0 µM,3%
same,growth inhibition,[5]; at 1.2 µM,-3%
same,growth inhibition,[5]; at 3.7 µM,-3%
same,growth inhibition,[5]; [17],-1%
same,growth inhibition,[5]; at 11.0 µM,0%
same,growth inhibition,[5]; at 33.0 µM,1%
same,growth inhibition,[5]; [18],85% (active)
same,growth inhibition,[5]; at 50.0 µM,66.3%
same,growth inhibition,[5]; at 100.0 µM,10%
same,growth inhibition,[6]; at 1.2 µM,-2%
same,growth inhibition,[6]; at 3.7 µM,-1%
same,growth inhibition,[6]; [17],-5%
same,growth inhibition,[6]; at 11.0 µM,-2%
same,growth inhibition,[6]; at 33.0 µM,-3%
same,growth inhibition,[6]; [18],97% (active)
same,growth inhibition,[6]; at 50.0 µM,21.8%
same,growth inhibition,[6]; at 100.0 µM,-2%
same,growth inhibition,[7]; at 1.2 µM,-2%
same,growth inhibition,[7]; at 3.7 µM,-2%
same,growth inhibition,[7]; at 11.0 µM,-2%
same,growth inhibition,[7]; at 33.0 µM,-2%
same,growth inhibition,[7]; at 100.0 µM,2%
same,growth inhibition,[8]; [17],-3%
same,growth inhibition,[8]; [18],85% (active)
same,growth inhibition,[8]; at 50.0 µM,72% (active)
same,growth inhibition,[9]; at 1.2 µM,-2%
same,growth inhibition,[9]; at 3.7 µM,0%
same,growth inhibition,[9]; at 11.0 µM,-3%
same,growth inhibition,[9]; at 33.0 µM,-13%
same,growth inhibition,[9]; at 100.0 µM,-12%
same,growth inhibition,[10]; [17],-15%
same,growth inhibition,[10]; [18],21%
same,growth inhibition,[10]; at 50.0 µM,-24%
same,growth inhibition,[11]; at 1.2 µM,-12%
same,growth inhibition,[11]; at 3.7 µM,-14%
same,growth inhibition,[11]; [17],4%
same,growth inhibition,[11]; at 11.0 µM,-8%
same,growth inhibition,[11]; at 33.0 µM,-11%
same,growth inhibition,[11]; [18],50%
same,growth inhibition,[11]; at 50.0 µM,65%
same,growth inhibition,[11]; at 100.0 µM,-6%
same,growth inhibition,[12]; at 1.2 µM,-2%
same,growth inhibition,[12]; at 3.7 µM,-5%
same,growth inhibition,[12]; at 11.0 µM,-4%
same,growth inhibition,[12]; at 33.0 µM,-6%
same,growth inhibition,[12]; at 100.0 µM,-4%
same,growth inhibition,[13]; at 1.2 µM,-3%
same,growth inhibition,[13]; at 3.7 µM,-3%
same,growth inhibition,[13]; at 11.0 µM,-2%
same,growth inhibition,[13]; at 33.0 µM,-2%
same,growth inhibition,[13]; at 100.0 µM,1%
same,growth inhibition,[14]; at 1.2 µM,-3%
same,growth inhibition,[14]; at 3.7 µM,-3%
same,growth inhibition,[14]; at 11.0 µM,-4%
same,growth inhibition,[14]; at 33.0 µM,-3%
same,growth inhibition,[14]; at 100.0 µM,-1%
same,growth inhibition,[15]; [17],-1%
same,growth inhibition,[15]; [18],96% (active)
same,growth inhibition,[15]; at 50.0 µM,73.5% (active)
same,growth inhibition,[16]; at 1.2 µM,-4%
same,growth inhibition,[16]; at 3.7 µM,0%
same,growth inhibition,[16]; at 11.0 µM,-1%
same,growth inhibition,[16]; at 33.0 µM,0%
same,growth inhibition,[16]; at 100.0 µM,11%
COC1=CC(=O)C(C2(OC(C)C)OC(=O)C(Cl)=C2Cl)=CC1=O (stereo not drawn),growth inhibition,[1]; at 1.2 µM,1%
same,growth inhibition,[1]; at 3.7 µM,22%
same,growth inhibition,[1]; at 11.0 µM,99% (active)
same,growth inhibition,[1]; at 33.0 µM,99% (active)
same,growth inhibition,[1]; at 100.0 µM,99% (active)
same,growth inhibition,[2]; at 1.2 µM,1%
same,growth inhibition,[2]; at 3.7 µM,8%
same,growth inhibition,[2]; at 11.0 µM,97% (active)
same,growth inhibition,[2]; at 33.0 µM,99% (active)
same,growth inhibition,[2]; at 100.0 µM,99% (active)
same,growth inhibition,[3]; at 1.2 µM,8%
same,growth inhibition,[3]; at 3.7 µM,48%
same,growth inhibition,[3]; at 11.0 µM,94% (active)
same,growth inhibition,[3]; at 33.0 µM,99% (active)
same,growth inhibition,[3]; at 100.0 µM,99% (active)
same,growth inhibition,[4]; at 1.2 µM,-3%
same,growth inhibition,[4]; at 3.7 µM,17%
same,growth inhibition,[4]; at 11.0 µM,99% (active)
same,growth inhibition,[4]; at 33.0 µM,99% (active)
same,growth inhibition,[4]; at 100.0 µM,99% (active)
same,growth inhibition,[5]; at 1.2 µM,1%
same,growth inhibition,[5]; at 3.7 µM,33%
same,growth inhibition,[5]; [17],56%
same,growth inhibition,[5]; at 11.0 µM,99% (active)
same,growth inhibition,[5]; at 33.0 µM,99% (active)
same,growth inhibition,[5]; [18],99% (active)
same,growth inhibition,[5]; at 50.0 µM,96.2% (active)
same,growth inhibition,[5]; at 100.0 µM,99% (active)
same,growth inhibition,[6]; at 1.2 µM,8%
same,growth inhibition,[6]; at 3.7 µM,65%
same,growth inhibition,[6]; [17],47%
same,growth inhibition,[6]; at 11.0 µM,100% (active)
same,growth inhibition,[6]; at 33.0 µM,100% (active)
same,growth inhibition,[6]; [18],99% (active)
same,growth inhibition,[6]; at 50.0 µM,86.7% (active)
same,growth inhibition,[6]; at 100.0 µM,99% (active)
same,growth inhibition,[7]; at 1.2 µM,3%
same,growth inhibition,[7]; at 3.7 µM,37%
same,growth inhibition,[7]; at 11.0 µM,99% (active)
same,growth inhibition,[7]; at 33.0 µM,99% (active)
same,growth inhibition,[7]; at 100.0 µM,99% (active)
same,growth inhibition,[8]; [17],53%
same,growth inhibition,[8]; [18],99% (active)
same,growth inhibition,[8]; at 50.0 µM,99.5% (active)
same,growth inhibition,[9]; at 1.2 µM,0%
same,growth inhibition,[9]; at 3.7 µM,87% (active)
same,growth inhibition,[9]; at 11.0 µM,99% (active)
same,growth inhibition,[9]; at 33.0 µM,99% (active)
same,growth inhibition,[9]; at 100.0 µM,99% (active)
same,growth inhibition,[10]; [17],30%
same,growth inhibition,[10]; [18],99% (active)
same,growth inhibition,[10]; at 50.0 µM,63.5%
same,growth inhibition,[11]; at 1.2 µM,0%
same,growth inhibition,[11]; at 3.7 µM,34%
same,growth inhibition,[11]; [17],30%
same,growth inhibition,[11]; at 11.0 µM,99% (active)
same,growth inhibition,[11]; at 33.0 µM,99% (active)
same,growth inhibition,[11]; [18],99% (active)
same,growth inhibition,[11]; at 50.0 µM,59.9%
same,growth inhibition,[11]; at 100.0 µM,99% (active)

# Source: PubChem BioAssay (NCI)
